Compound activity deposited in PubChem BioAssay by The Scripps Research Institute Molecular Screening Center.
PREPL inhibitor: inhibitors of human prolyl oligopeptidase-like enzyme PREPL. recombinant PREPL, fluorescence polarization activity-based probe. 0.68% of 320,000 active. AID 2751. Q4J6C6. inhibition, % at 5.96 µM; in the data active means inhibition above about 43%
EBNA-1 inh: blocks EBNA-1 binding to DNA; EBNA-1 DNA binding, fluorescence polarization; 0.34% of 300,000 active; inhibition, % at 14.8 µM; in the data active means inhibition above about 28%
LYPLA2 counter: counter-screen for PME1 inhibitors: inhibitors of human LYPLA2; recombinant LYPLA2, FP-Rh probe fluorescence polarization; inhibition, % at 5.9 µM; O95372; 0.38% of 320,000 active; AID 2177;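 active means inhibition above the screen-wide mean plus 3 SD, limit set per campaign, cut at about 26% in these data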
Target sequence (O95372 whole entry, looked up): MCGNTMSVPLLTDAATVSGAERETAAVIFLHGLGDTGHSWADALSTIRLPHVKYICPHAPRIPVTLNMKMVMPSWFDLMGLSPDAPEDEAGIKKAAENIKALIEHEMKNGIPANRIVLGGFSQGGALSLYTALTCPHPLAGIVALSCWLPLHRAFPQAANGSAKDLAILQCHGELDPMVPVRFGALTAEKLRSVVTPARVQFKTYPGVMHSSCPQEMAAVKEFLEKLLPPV
LYPLA1 inh: LYPLA1 (human) inhibition in PME1 counter-screen; O75608; recombinant LYPLA1, FP-Rh probe fluorescence polarization; inhibition, % at 5.9 µM; 0.16% of 320,000 active; AID 2174;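 active means inhibition above the mean of all tested compounds plus 3 SD, set per campaign, cut at about 14% in these data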;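 further: inhibitors block serine hydrolase probe labeling of LYPLA1 so polarization falls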
ZTA DNA inh: blocks Epstein-Barr virus ZTA, an EBNA-1 counter-screen | inhibition, % at 11 µM | ZTA-DNA binding, fluorescence polarization | 0.15% of 320,000 active; in the data active means inhibition above about 33%
Target sequence (P03206 whole entry, looked up): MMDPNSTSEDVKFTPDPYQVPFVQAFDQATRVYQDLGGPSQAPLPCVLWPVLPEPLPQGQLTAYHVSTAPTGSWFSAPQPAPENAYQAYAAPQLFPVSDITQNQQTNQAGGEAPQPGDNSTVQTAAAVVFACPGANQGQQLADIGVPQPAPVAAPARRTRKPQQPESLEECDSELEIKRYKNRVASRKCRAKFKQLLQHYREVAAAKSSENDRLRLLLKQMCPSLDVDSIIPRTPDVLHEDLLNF
Of the large screens only hits and unclear results are named; the others gave an inactive call. In the library only some 1.3% were active in any assay of this set; here they are far more common.

CC(OC(=O)C1CC1)C(=O)Nc1ncc(Cl)cc1Cl (stereo not drawn)	none (no result: EBNA-1 inh)
COCCNc1c2c(c(C#N)c3nc4ccccc4n13)CCCC2	none
CCOC(=O)N1CCN(c2cc(NCCC(=O)O)c3c4c(onc24)-c2ccccc2C3=O)CC1	EBNA-1 inh 118, ZTA DNA inh 177
O=c1ccc(-c2ccccc2)nn1Cc1ccc(Cl)cc1	LYPLA2 counter 38
O=C(Cn1ccc2ccccc2c1=O)NCC(=O)Nc1ccc(F)cc1F	none
CCNc1nc(C#N)nc2c1ncn2-c1cc(F)cc(F)c1	none (no result: EBNA-1 inh)
COC(=O)CCC(=O)OC1(C)C(=O)C2=CN(CCc3ccccn3)C(c3ccc(OC)cc3)=CC2=C(Br)C1=O (stereo not drawn)	PREPL inhibitor 44
O=C(Cc1ccc(F)cc1)N1CCN(c2ccc(F)cc2)CC1	none
CN(CC(=O)Nc1cccc(F)c1)C(=O)Cc1n[nH]c(=O)c2ccccc12	none
COC(=O)c1cc(OC)c(OC)cc1NC(=S)N1CCN(c2ccccc2)CC1	PREPL inhibitor 47.4
Cc1ccc(C(=O)OCC(=O)N(CC(C)C)c2c(N)n(Cc3ccccc3)c(=O)[nH]c2=O)o1	none
COC(=O)c1ccc(NC(=O)C(=O)N2CCN(C(=S)Nc3cccc(OC)c3)CC2)cc1	LYPLA2 counter 56.1
OCC(O)C1OC(Nc2ccc(Cl)cc2)C(O)C1O (stereo not drawn)	none
O=C(c1cc2c(s1)CCCC2)n1cccn1	PREPL inhibitor 68
CC1CCN(C(=O)c2ccc(SCc3ccccc3F)c([N+](=O)[O-])c2)CC1	EBNA-1 inh 37.9, LYPLA2 counter 34.3
O=C(NCC1OCCc2ccccc21)c1ccc(NC(=O)c2cccc(Br)c2)cc1 (stereo not drawn)	EBNA-1 inh 30
Cc1ccc(N2CC(C(=O)Nc3nnc(SCC(=O)Nc4nc(C)cs4)s3)CC2=O)cc1 (stereo not drawn)	EBNA-1 inh 31
CC(=O)N1c2ccc(S(=O)(=O)N3CCCC3C(=O)NCc3ccccc3Cl)cc2CC1C (stereo not drawn)	none
CCOc1ccc(NC(=O)CCn2c(=S)oc3ccccc32)cc1	none
CCS(=O)(=O)C1=NN2C(=N)/C(=C\c3ccc(OC(=O)c4ccco4)c(OC)c3)C(=O)N=C2S1	PREPL inhibitor 51.4
CCN1/C(=C/C=C/c2oc3ccc4ccccc4c3[n+]2CC)Oc2ccc3ccccc3c21	EBNA-1 inh 28.7, LYPLA1 inh 57.7
CCc1cc2c3c(c(=O)oc2cc1OCC(=O)OC)CCCC3	none
CCOc1cc(CNc2ccc(N(C)C)cc2)cc(Br)c1OCC(=O)NC(C)(C)C	EBNA-1 inh active, ZTA DNA inh active
COc1cccc2[nH]c3c(N4CCCCC4)ncnc3c12	none
CN(C)c1ccc(NC(=O)CCn2c(=S)oc3ccccc32)cc1	PREPL inhibitor 58.4
O=C(C1CCN(S(=O)(=O)N2CCOCC2)CC1)N1CCN(c2ccc(F)cc2)CC1	none
O=C1NC(=S)S/C1=C\c1ccc(SCc2ccccc2)o1	none
COc1ccc(OC)c(-c2oc3ccccc3c(=O)c2O)c1	none
COc1cc(OC)cc(C(=O)NNC(=O)c2cc(S(=O)(=O)N3CCOCC3)ccc2F)c1	none (no result: EBNA-1 inh)
CN1CCN(c2cc(N3CCN(C(=O)c4ccco4)CC3)c3c4c(onc24)-c2ccccc2C3=O)CC1	none
COc1ccc2cc(/C=N/NC(=O)c3c(Cl)cnn3C)c(Cl)nc2c1	none
CN(C)c1ccc(NC(=O)N2CCOCC2)cc1	EBNA-1 inh 50, ZTA DNA inh 62
CC(C)c1onc(C(=O)N(C)Cc2ccccc2)c1[N+](=O)[O-]	ZTA DNA inh 39.0
CN(c1ccccc1)S(=O)(=O)c1cccc(NC(=O)CN2C(=O)NC3(CCCCC3)C2=O)c1	PREPL inhibitor 68 (no result: EBNA-1 inh)
COc1ccc(N2Cc3ccc(C(=O)N/N=C\c4ccc(O)cc4O)cc3C2)cc1	LYPLA2 counter 31
CCOC(=O)C1=C(C)NC(=O)NC1c1ccc(OC(=O)c2ccco2)c(OC)c1 (stereo not drawn)	PREPL inhibitor 67.2
O=C(O)c1ccc(N/N=C/c2ccc(OC(=O)c3cccc(Cl)c3)cc2)cc1	LYPLA2 counter 41.2
O=C1CCN(Cc2cccnc2)CCN1[C@H](CO)Cc1ccccc1	none
O=C(Nc1ccc(F)cc1)N1CCOCC1	none
CC(=O)c1cc(Cc2csc(C(C)=O)c2)cs1	PREPL inhibitor 52.7
O=C(/C=C/c1ccc(NC(=O)c2ccccc2-c2ccccc2C(=O)O)cc1)c1ccccc1	ZTA DNA inh 40.9
Cc1ccc(NC(=O)CN2C(=O)S/C(=C\c3cccn3-c3cccc(C(=O)O)c3)C2=O)c(C)c1	LYPLA2 counter 30.2
Cc1ccc(-c2ccc(=O)n(CC(=O)NCC3COCCO3)n2)cc1 (stereo not drawn)	none
Nc1ccc(N2CCCCCC2)cc1	EBNA-1 inh 93, ZTA DNA inh 165
CCCCn1c(NC(C)=O)c(C#N)c2nc3ccccc3nc21	none
COc1ccc(N2CCN(C(=S)Nc3cc(C)cc(C)c3)CC2)cc1	none
Cc1ccc2nc3c(cc(C(=O)NCCN4CCOCC4)c(=N)n3CCCN3CCOCC3)c(=O)n2c1	none
COC(=O)c1ccc(OC(=O)CCN2C(=O)C3CCCCC3C2=O)cc1 (stereo not drawn)	PREPL inhibitor 44.3
COc1cccc(C=Nc2ccc(N3CCOCC3)cc2)c1O	none
Cc1nc(SCC(=O)N2CCCC2=O)nc(C)c1C	none (no result: EBNA-1 inh, LYPLA2 counter, LYPLA1 inh, ZTA DNA inh)
COCCn1c(SCCCC(=O)c2ccc(Br)cc2)nnc1-c1ccncc1	none
CCCC1=NN2C(=N)/C(=C\c3ccc(SCc4ccco4)o3)C(=O)N=C2S1	EBNA-1 inh 50, ZTA DNA inh 61
CCOc1cccc(C=NNc2ccc(S(=O)(=O)Nc3ccccc3C(=O)O)cc2[N+](=O)[O-])c1O	none (no result: EBNA-1 inh, LYPLA2 counter, LYPLA1 inh, ZTA DNA inh)
COc1ccc(-c2csc(NC(=O)CN3C(=O)C4CC=CCC4C3=O)n2)cc1OC (stereo not drawn)	none
COC(=O)c1ccc(OC(=O)CCN2c3ccccc3Sc3ccccc32)cc1	none
CCOc1ccc(NC(=O)/C(C=Nc2ccccc2)=C(\C)O)cc1	none
CCNc1ccc(C(=O)OCC(=O)NC(C)c2ccccc2)cc1[N+](=O)[O-] (stereo not drawn)	none
COC(=O)c1cc(C)cc(=O)o1	none
CN(C)S(=O)(=O)N(CC(=O)N1CCN(Cc2ccccc2)CC1)c1ccccc1	none
Cc1ccc(OCc2nnc(NC(=O)c3ccco3)s2)cc1	none
COc1ccc(C(=O)N/C(=C/c2cccc3ccccc23)C(=O)NCCc2c[nH]c3ccccc23)cc1OC	EBNA-1 inh 113
O=C(NC1C(=O)NNC1c1ccc(Cl)cc1)c1ccc(F)cc1 (stereo not drawn)	LYPLA2 counter 37
